In ChEMBL document CHEMBL4513216, “Probing the Open Global Health Chemical Diversity Library for Multistage-Active Starting Points for Next-Generation Antimalarials” (ACS Infect Dis, 2020):
Among all 69,000 compounds or so, about 8,600 (12%) showed an effect of 50% or more. Many of the other results were omitted from the sample, so strong results are more common in it than they were.

Each compound was assayed on Plasmodium berghei (assay: Screen against P. berghei liver stage (PbLuc), transformed with Luciferase, at 10uM). Conditions: tested at 10 uM.
Type: functional, HepG2
In the case of `CCC1=N[C@@]2(CC[C@@H]3CN(C(=O)NCC4CCCCC4)C[C@@H]32)C(=O)N1`, the INHIBITION is reported as 47.4%. `Cc1cc(CN2CC[C@H]3OCC[C@@]3(C(=O)NC(C)C)C2)no1` gave an INHIBITION of 6.32%. Compound `CC(=O)N1CCC2(CC1)CC(Oc1ccccc1)CO2` (stereo unspecified) has an INHIBITION of 33.5%. For `O=C(CC1CC1)N1C[C@@H]2CCN(c3cnccn3)C[C@@H]2C1`, the INHIBITION was 15.7%. `CCCc1nnc(NCCc2noc(C3CCCC3)n2)o1` showed an INHIBITION of 22.5%. `CCC[C@@H]1CN(C(=O)c2ccccc2C(C)=O)C[C@H]1N(C)C` was tested, and the INHIBITION was 8.92%. Work on `CN1CCC(c2nc3ccc(-c4cccc(F)c4)cn3n2)CC1` yielded an INHIBITION of 33.5%. `COC(=O)CN(C(=O)c1cc(C(C)C)no1)c1cccc(F)c1` showed an INHIBITION of 7.38%. For `Cn1cccc1CNC(=O)CCCc1nnc2ccccn12`, the INHIBITION was -23.7%. In the case of `Cc1ccc2cccc(S(=O)(=O)N(C)CC3CCN(C)CC3)c2n1`, the INHIBITION is reported as 17.6%. `COc1ccc(CN2CCO[C@H]3CN(C4CCC4)CC[C@H]3C2=O)cc1` was tested, and the INHIBITION was 17.2%. `Cc1nc(-c2nnc[nH]2)sc1C(=O)N1CCCC1Cn1cccn1` (stereo unspecified) gave an INHIBITION of -1.45%. In the case of `c1cnc2c(c1)cc(C1CCOCC1)n2CCN1CCOCC1`, the INHIBITION is reported as 32.4%. Work on `Cn1ccnc1CN1CCC2(CC1)CCN(c1ccccc1)C2=O` yielded an INHIBITION of 16.6%. `O=C1CC2(CCN(Cc3ccc(-c4ccccc4)s3)C2)C(=O)N1` (stereo unspecified) was tested, and the INHIBITION was 21.2%. In the case of `CCOc1nc2cnccc2n(CC(=O)NCCc2ccccc2)c1=O`, the INHIBITION is reported as 33.9%. `Cc1nccn1C1CCCN(C(=O)c2cccc(-n3cccc3)c2)C1` (stereo unspecified) showed an INHIBITION of 43.2%. For `CCc1nnc(CN(C)C(=O)CN2CC(c3ccccc3)CC2=O)o1` (stereo unspecified), the INHIBITION was 62.4%. Work on `COc1ccc2c(c1)OCC(CNC(=O)CCc1c(C)n[nH]c1C)C2` (stereo unspecified) yielded an INHIBITION of 35%. `COc1ccccc1C1CNC(=O)c2nc(-c3ncc[nH]3)[nH]c2C1` (stereo unspecified) was tested, and the INHIBITION was 1.81%. Work on `CCOc1ccc(C(=O)CCC(=O)N(C)Cc2snnc2C)cc1C` yielded an INHIBITION of 29.7%. `O=C(C1CCC1)N1CCCC(c2cccc(-n3ccnc3)n2)C1` (stereo unspecified) gave an INHIBITION of 29.3%. Compound `CS(=O)(=O)CCn1ccc(NC(=O)Cc2cccc(Cl)c2)n1` has an INHIBITION of 16.5%. `Cc1nccc(-c2cccc(NCC(=O)N3CCCCCCC3)c2)n1` was tested, and the INHIBITION was 18.9%. Work on `CNC(=O)[C@@H]1[C@@H](c2ccccc2)CN2CCN(Cc3cc(C)no3)C[C@H]12` yielded an INHIBITION of 31.3%. In the case of `CCc1cccc(OCCn2cccc(C#N)c2=O)c1`, the INHIBITION is reported as 68.3%. Work on `COCCCN1C(=O)CC[C@H]2CN(c3ccnc4ccccc34)CC[C@H]21` yielded an INHIBITION of 63.9%. Compound `Cc1cnc(NCc2ccncc2)nc1-c1cnn(C)c1` has an INHIBITION of 2.15%. Work on `O=C(CCc1ccc(Cl)s1)NCc1nnc2n1CCCCC2` yielded an INHIBITION of 5.9%. For `c1ccc(CCN2CCCC2c2ccnc(Nc3ncccn3)n2)cc1` (stereo unspecified), the INHIBITION was 11.8%. `O=C(NCC1CCS(=O)(=O)C1)N1CCN(c2cnccn2)CC1` (stereo unspecified) showed an INHIBITION of 50.3%. Compound `c1ccc(-c2nc(CN3CCCC3Cn3cccn3)no2)cc1` (stereo unspecified) has an INHIBITION of 44.3%. With `Cc1noc([C@@H]2CC[C@@H]3[C@@H](CCN3c3nnc(C)s3)O2)n1` the INHIBITION was 50.4%. Work on `COCCN1CC[C@@H]2OC(COCC(=O)N3CCCC3)CC[C@@H]21` (stereo partly specified) yielded an INHIBITION of -36%. In the case of `Cc1ccc(CN(CCCn2ccnc2)Cc2c[nH]nc2C(C)(C)C)s1`, the INHIBITION is reported as 70.1%. In the case of `O=C(c1cc2ccccc2c(=O)[nH]1)N1CCN(CCO)CC1`, the INHIBITION is reported as 2.32%. With `O=C(Nc1ccccc1-c1ccccc1)NC1CCC2(C1)OCCO2` (stereo unspecified) the INHIBITION was -6.67%. For `COc1ccccc1CN(C)C(=O)C[S+]([O-])Cc1cc(C)on1` (stereo unspecified), the INHIBITION was 5.29%. In the case of `Cc1nn(C)c2ncnc(N3CCCC(OCc4ccccn4)C3)c12` (stereo unspecified), the INHIBITION is reported as -46.6%. `COC(=O)c1cccc(C(=O)N2CCN(c3cc(C)ccc3C)CC2)n1` gave an INHIBITION of -19.4%. `CN(CC(=O)NCC(F)(F)F)Cc1cccc2c1OCCO2` was tested, and the INHIBITION was 44.7%. Compound `CC(C)COCCC(=O)NCCC(=O)N1CCN(c2ccccn2)CC1` has an INHIBITION of 56.6%. In the case of `c1ccc(-n2cc(CNC3CCc4ncnn4C3)nn2)cc1` (stereo unspecified), the INHIBITION is reported as 41.45%. Compound `COc1ccc(OCCN2CCCN(Cc3noc(C)n3)CC2)cc1` has an INHIBITION of 4.52%. For `Cc1cnn(C2CCCN(C(=O)CCc3c(C)noc3C)C2)c1` (stereo unspecified), the INHIBITION was 16.8%. `CC(CC(=O)c1ccccc1)NC(=O)c1ccon1` (stereo unspecified) gave an INHIBITION of 28.2%. `O=c1[nH]c2ncccc2n1C1CCCC1` gave an INHIBITION of 9%. For `Cc1nc(C2CCNC2)nc2c1CCC(=O)N2CC(C)C` (stereo unspecified), the INHIBITION was 25.65%. In the case of `O=C1CCCCN1CCCC(=O)N1CCC2(CC1)[C@H](O)C[C@@H]2O`, the INHIBITION is reported as 26.8%. In the case of `c1csc(CN2CCc3nc(N4CCOCC4)nc(NC4CC4)c3C2)n1`, the INHIBITION is reported as 57.1%. `C=c1ncsc1=C1NN=C(C2CCCN2C(=O)CCn2ccc(C)n2)O1` (stereo unspecified) was tested, and the INHIBITION was 21.95%. With `O=C(CCc1ccc(Cl)s1)N1CCCC(N2CCNC2=O)C1` (stereo unspecified) the INHIBITION was 30%. Work on `Cc1nn(CC(=O)O)c(C)c1NS(=O)(=O)c1cccc2ccccc12` yielded an INHIBITION of 2.97%. `COCCN1CCOCC12CCN(C(=O)Cc1cccs1)CC2` was tested, and the INHIBITION was 24.9%. For `CCc1cc(N2CCC(Nc3ccc(Cl)cn3)CC2)ncn1`, the INHIBITION was 84.6%. Compound `CC1CCN(CC(=O)N(C)CCc2noc(C3CC3)n2)C1=O` (stereo unspecified) has an INHIBITION of -22.1%. `COC(=O)c1cnc2c(c(C)nn2C)c1OC` gave an INHIBITION of 66.8%. `COCCN1CCC2(CCN(Cc3cccs3)CC2)C1=O` showed an INHIBITION of -3.12%. Work on `Cn1cc(NC(=O)Nc2cccc3cccnc23)ccc1=O` yielded an INHIBITION of 37.9%. `Cn1ccnc1CN(CCCO)CC(F)(F)F` gave an INHIBITION of 54.8%. In the case of `CC(C)N1CCc2c(CNC(=O)c3nccn3C)cncc2C1`, the INHIBITION is reported as 24%. Work on `CCc1nc(C)ncc1C(=O)N1CCOC(c2nc(C)n[nH]2)C1` (stereo unspecified) yielded an INHIBITION of 23.5%. `CSCC1CCN(C(=O)Cn2ncc(N3CCCCC3)cc2=O)CC1` gave an INHIBITION of 40.7%. Compound `CS(=O)(=O)CCOCCNc1ccc(C(F)(F)F)cc1C#N` has an INHIBITION of -13.4%. With `CCS(=O)(=O)N1Cc2ncn(CC3CC3)c2C(COCC2CC2)C1` (stereo unspecified) the INHIBITION was 9.51%. `Cn1cc(C(O)CNC(=O)Nc2cc(F)ccc2-n2cccn2)cn1` (stereo unspecified) was tested, and the INHIBITION was 23.4%.
